For 43 compounds, outcome, activation and Potency results are on record in PubChem BioAssay (NCATS).

Molecules are shown by their SMILES. “And” between values parts separate entries of the source, which are not always exact repeats. Identical values can stand only once. A number with no mark means an inactive call. Inconclusive results are not listed. The source made the active and inactive calls. Unless noted, calls follow the shape of the full dose curve.

Assay [1] addresses Bile acid receptor (Homo sapiens) (UniProt Q96RI1). The experiment in a line: qHTS assay for small molecule antagonists of farnesoid X receptor signaling (AID 588526). Also: % is scaled to controls: 0 for no effect and ±100 for the full control effect. In a few lines: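 Antagonist mode: titrated compounds tested against chenodeoxycholic acid stimulation (normalized to 50 uM CDCA and DMSO) in GeneBLAzer HEK293T cells for 16 h. Beta-lactamase read by CCF4 fluorescence; IC50 from Hill fits.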
For orientation: Quantitative high-throughput screening tests each substance at several concentrations.

For assay [2] the target is unchanged. Put plainly: qHTS assay for small molecule agonists of farnesoid X receptor signaling (AID 588527).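 Also: series mostly up to about 77 µM; 0% = vehicle basal and 100% = reference agonist.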 The settings on record: HEK293T FXR-UAS-bla, beta-lactamase ratio, 16 h; stronger effect = higher value. The procedure, abridged:
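FXR-UAS-bla HEK293T, 10% dialyzed FBS; cpds up to 92 uM titration, 16 h 37 C; CCF4 dye 2 h RT; fluorescence. Normalized to chenodeoxycholic acid 100 uM (100%) and DMSO (0%); Hill fit gives EC50, efficacy.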

Assay [3] can be described thus: qHTS assay to identify small molecules that stimulate interleukin-8 (IL-8) secretion (AID 651758; active = well fitted activation curve with a large enough effect in the signal ratio; the % refers to the signal ratio; also: 0% is about no effect). In a few lines:
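Compounds are added to THP-1 cells (2000 per well) and left 16 hrs at 37 C. A labeled anti-IL-8 antibody pair is then added, and IL-8 secretion is measured by time-resolved FRET after 1-3 hrs at room temperature.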

Assay [4] addresses Androgen receptor (Homo sapiens) (UniProt P10275). Put plainly: qHTS assay for small molecule agonists of androgen receptor signaling (AID 588515; active = well fitted curve in the direction sought with a large enough effect in the signal ratio, with a control signal flat; the % refers to the signal ratio; also: % is scaled to controls: 0 for no effect and ±100 for the full control effect). The conditions noted are these: AR-UAS-bla HEK293, beta-lactamase ratio, agonist 16 h; stronger effect = higher value. The procedure, abridged:
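Stimulation of an AR-responsive β-lactamase reporter in GripTite HEK293 cells was measured after 16 h compound exposure at 37 °C, via CCF4 fluorescence after 2 h RT. EC50 from Hill fits, normalized to R1881 at 30 nM.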

Assay [5] deals with Cytochrome P450 3A4 (Homo sapiens) (UniProt P08684). The experiment in a line: qHTS Assay for Activators of Cytochrome P450 3A4 (AID 885; active = well fitted curve in the direction sought with a large enough effect; an effect the other way counts as inactive or inconclusive; also: nearly all actives have a fitted effect of over 65% in size). The procedure, abridged:
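CYP3A4 activity: Luciferin-PPXE O-dealkylation, 25uM substrate, 200mM KPO4, RT throughout. Read-out is luciferase luminescence; higher values reflect activation.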

Assay [6] concerns the target Androgen receptor (Homo sapiens) (UniProt P10275). The experiment in a line: qHTS assay for small molecule antagonists of androgen receptor signaling (AID 588516; active = well fitted curve in the direction sought with a large enough effect in the signal ratio, with a control signal flat, not every such curve was filed as active; the % refers to the signal ratio; also: % is scaled to controls: 0 for no effect and ±100 for the full control effect). The procedure, abridged:
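Antagonist-mode qHTS: inhibition of R1881 (10 nM)-driven beta-lactamase expression in GripTite HEK 293 cells is measured after 16 h; values are Hill-derived IC50s normalized between R1881 and DMSO wells.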

Assay [7] can be described thus: Confirmation and Secondary Assay for Modulators of Hemoglobin Beta Chain Splicing at IVS2 654 locus (AID 910; active = well fitted curve in the direction sought with a large enough effect; an effect the other way counts as inactive or inconclusive;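 also: HeLa cells stably carrying EGFP split by mutant beta-globin IVS2-654 intron; % of control where 0% means no effect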). The procedure, abridged: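 HeLa cells stably expressing EGFP interrupted by β-globin IVS2-654 intron, seeded overnight in Opti-MEM/2% FCS, then treated 2 days at 37 °C. Restored splicing read as total peak GFP intensity per well by laser scanning cytometry (488 nm excitation, 500–520 nm emission); 500 nM antisense PNA as control.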

The nature of assay [8]: Confirmation and Secondary Assay for Modulators of Hemoglobin Beta Chain Splicing at IVS2 705 locus (AID 930; active = well fitted curve in the direction sought with a large enough effect; an effect the other way counts as inactive or inconclusive;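 also: HeLa cells stably expressing the EGFP-705 splicing reporter; GFP fluorescence per well restored by corrected splicing of the IVS2-705 intron in EGFP; series mostly up to about 46 µM; % of control where 0% means no effect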). In a few lines: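 Stable HeLa line with EGFP disrupted by mutant beta-globin intron 2 (705). Overnight attachment, then 2 days of compound at 37C, 5% CO2. Signal: peak GFP intensity summed over objects 5-250 µm.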

Androgen receptor (Homo sapiens), sequence (P10275 whole entry, looked up): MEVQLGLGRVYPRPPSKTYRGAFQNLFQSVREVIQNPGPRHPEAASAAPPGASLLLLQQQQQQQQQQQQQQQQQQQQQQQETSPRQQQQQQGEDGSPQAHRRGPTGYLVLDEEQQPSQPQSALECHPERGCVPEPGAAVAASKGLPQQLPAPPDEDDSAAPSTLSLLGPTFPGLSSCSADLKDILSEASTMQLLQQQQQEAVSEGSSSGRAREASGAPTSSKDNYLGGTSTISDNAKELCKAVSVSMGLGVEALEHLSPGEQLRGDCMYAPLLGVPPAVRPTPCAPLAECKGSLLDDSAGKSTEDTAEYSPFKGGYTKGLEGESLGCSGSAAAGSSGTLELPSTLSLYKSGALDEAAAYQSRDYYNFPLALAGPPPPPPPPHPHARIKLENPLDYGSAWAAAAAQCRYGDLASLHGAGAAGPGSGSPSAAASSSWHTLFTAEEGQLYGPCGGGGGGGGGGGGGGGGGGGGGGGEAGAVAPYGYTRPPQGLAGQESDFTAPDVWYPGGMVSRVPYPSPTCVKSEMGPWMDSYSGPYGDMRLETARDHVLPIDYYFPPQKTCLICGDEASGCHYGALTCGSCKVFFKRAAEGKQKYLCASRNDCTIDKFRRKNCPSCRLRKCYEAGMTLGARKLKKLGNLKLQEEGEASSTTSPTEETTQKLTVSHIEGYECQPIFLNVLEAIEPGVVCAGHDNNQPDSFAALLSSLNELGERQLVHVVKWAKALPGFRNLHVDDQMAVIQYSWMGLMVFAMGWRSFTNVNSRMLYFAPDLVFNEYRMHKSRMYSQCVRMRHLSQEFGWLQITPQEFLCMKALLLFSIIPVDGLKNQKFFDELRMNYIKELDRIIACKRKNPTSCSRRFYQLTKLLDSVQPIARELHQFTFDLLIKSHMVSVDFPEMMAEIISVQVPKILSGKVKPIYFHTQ
Cytochrome P450 3A4 (Homo sapiens), sequence (P08684 whole entry, looked up): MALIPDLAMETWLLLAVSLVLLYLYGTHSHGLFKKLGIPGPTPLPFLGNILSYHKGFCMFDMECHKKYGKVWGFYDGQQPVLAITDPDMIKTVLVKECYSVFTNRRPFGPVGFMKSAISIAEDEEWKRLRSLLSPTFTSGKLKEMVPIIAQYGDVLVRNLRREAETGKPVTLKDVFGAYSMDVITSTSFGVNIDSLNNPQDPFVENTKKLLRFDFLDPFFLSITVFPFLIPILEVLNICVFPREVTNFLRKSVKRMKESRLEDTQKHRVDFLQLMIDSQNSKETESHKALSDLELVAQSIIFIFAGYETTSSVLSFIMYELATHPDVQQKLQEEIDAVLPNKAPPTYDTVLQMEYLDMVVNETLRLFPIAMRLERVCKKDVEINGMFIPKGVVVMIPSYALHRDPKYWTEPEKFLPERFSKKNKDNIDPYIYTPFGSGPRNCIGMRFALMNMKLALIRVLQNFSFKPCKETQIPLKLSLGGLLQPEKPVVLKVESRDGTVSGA
Bile acid receptor (Homo sapiens), sequence (Q96RI1 whole entry, looked up): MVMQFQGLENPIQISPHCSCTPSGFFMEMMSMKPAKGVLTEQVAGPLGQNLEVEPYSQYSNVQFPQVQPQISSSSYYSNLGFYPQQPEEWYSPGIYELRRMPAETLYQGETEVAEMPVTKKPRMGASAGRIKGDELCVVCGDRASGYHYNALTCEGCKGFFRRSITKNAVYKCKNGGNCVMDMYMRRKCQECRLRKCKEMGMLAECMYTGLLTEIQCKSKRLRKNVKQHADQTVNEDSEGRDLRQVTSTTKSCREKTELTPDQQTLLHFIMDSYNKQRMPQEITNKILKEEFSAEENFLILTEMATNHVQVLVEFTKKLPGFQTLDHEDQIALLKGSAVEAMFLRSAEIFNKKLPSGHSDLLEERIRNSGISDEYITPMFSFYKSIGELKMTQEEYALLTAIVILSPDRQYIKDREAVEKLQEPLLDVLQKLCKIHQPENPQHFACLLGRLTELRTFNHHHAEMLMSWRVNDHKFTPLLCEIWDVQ

On to `CCCC[N+](=O)[O-]`, for which, in assay [1], the call was inactive. Besides, the activation in assay [2] is -0.886%.
For `CN(C)C(=O)Nc1cccc(C(F)(F)F)c1`, the Potency result in assay [3] is “inactive”.
Turning to `CC(C)[N+](=O)[O-]`, the call in assay [1] was inactive. For the same compound, in assay [2], the activation is -1.29%. Moreover, in assay [3], the Potency entry is “inactive”.
`O=C(Cl)c1ccccc1F`: the activation in assay [2] is 2.29%.
For `O=[N+]([O-])c1cc(Cl)c(Cl)c(Cl)c1`, the compound was classed as inactive in assay [1]. The activation in assay [2] was -2.43%.
With `Oc1c(Cl)c(Cl)cc(Cl)c1Cl`, the figures for the activation in assay [4] and in assay [2] were -20.1% and 3.3%, respectively.
Take `Clc1cc(Cl)c(Cl)c(Cl)c1`: the Potency result in assay [3] is “inactive”.
The same measure, in the same setting: for `O=[N+]([O-])c1ccccc1O` the value was “inactive”; for `C=CC(=O)OCC(C)C`, “inactive”.
With `N#CC(Br)Br`, the activation in assay [2] was -0.424%.
Regarding `CN(C)c1ccc(N)cc1`, the Potency result in assay [5] is “inactive”. Further, in assay [4], the activation was -5.02%.
On to `CCCCOCC1CO1` (centres undefined), for which the call in assay [1] was inactive. Moreover, the activation in assay [2] was -3.01%.
Regarding `Nc1ccc(Cl)c(Cl)c1`, the Potency result in assay [5] and in assay [3] was “inactive” each time.
For `CCCCC(CC)COC(=O)c1ccc(C(=O)OCC(CC)CCCC)c(C(=O)OCC(CC)CCCC)c1` (centres undefined), the activation in assay [4] is -4.73%.
`Nc1cccc2ccccc12`: the Potency entry in assay [5] and in assay [3] was “inactive” throughout.
Take `CC(C)[C@]12CC(=O)[C@H](C)[C@H]1C2`: the compound was called inactive in assay [1]. Further, the activation in assay [2] is -2.27% and 5.04%.
With `CC(C)Br`, in assay [1], the outcome was inactive. Further, in assay [2], the activation was -0.0522%. The Potency entry in assay [3] was “inactive”.
With `N#CC(Cl)(Cl)Cl`, the activation in assay [4] is -3.49%; in assay [2], -1.65%. Also, the outcome in assay [6] and in assay [1] was inactive.
As to `O=[N+]([O-])c1c(Cl)c(Cl)c(Cl)c(Cl)c1Cl`, the activation in assay [4] was 15.3% and 4.1%. Further, the call in assay [6] was inactive.
For the compound `Nc1ccc(Oc2ccc(N)cc2)cc1`, the Potency entry in assay [5] and in assay [3] was “inactive” throughout.
For the compound `C=CCCC#N`, in assay [1], the outcome was inactive. Besides, the activation in assay [2] is -0.315%.
`O=[N+]([O-])/C=C/c1ccccc1`: in assay [1], the compound was classed as inactive. Besides, the activation in assay [2] is 2.07%.
Regarding `CC(C)(C)c1ccccc1O`, in assay [3], the Potency entry is “inactive”.
Consider `BrC(Br)Br`, for which the compound was classed as inactive in assay [1]. Further, the activation in assay [2] was -2.73%.
On the same counts, the results for `O=C(O)C(Cl)Br` (centres undefined) are “inactive” and -0.167%.
The corresponding values for `CCC#N` are “inactive” and -0.411%.
On to `Nc1c(Br)cc([N+](=O)[O-])cc1[N+](=O)[O-]`, for which the Potency result in assay [5] was “inactive”. Further, the activation in assay [4] is -3.78%; in assay [2] it was 0.276%. For the same compound, in assay [1], the result was inactive.
With `Cc1coc2c1CCC(C)C2` (centres undefined), the Potency entry in assay [3] is “inactive”.
Same read-out and setting: for `C=CC=O` the value was “inactive”.
Consider `CCCN(CCC)c1c([N+](=O)[O-])cc(C(F)(F)F)cc1[N+](=O)[O-]`, for which the Potency result in assay [5] was “inactive”. In addition, the compound was classed as inactive in assay [7], in assay [8], in assay [6] and in assay [1]. In addition, the activation in assay [4] is -14.6% and 7.28%; in assay [2], 1.13%.
`C(CCOCC1CO1)COCC1CO1` (centres undefined): in assay [1], the result was inactive. The activation in assay [2] is -2.57%.
For `CSSC`, the Potency result in assay [3] was “inactive”.
Consider `O=C(O)C(Br)Br`, for which the result in assay [1] was inactive. Besides, the activation in assay [2] was -1.44%.
The corresponding values for `O=[N+]([O-])c1ccccc1CCl` are “inactive” and -1.64%.
For the compound `Cc1cc(C)cc(OP(=O)(Oc2cc(C)cc(C)c2)Oc2cc(C)cc(C)c2)c1`, the Potency entry in assay [5] was “inactive”. Moreover, the activation in assay [2] was 0.362%.
On the same counts, the results for `COC(=O)Nc1cccc(OC(=O)Nc2cccc(C)c2)c1` are “inactive” and 0.654%.
Regarding `C=CC(=O)OC`, the call in assay [1] was inactive. In addition, the activation in assay [2] is 1.11%.
As for `Cc1cc(N=Nc2ccccc2C)ccc1N`, the Potency entry in assay [5] and in assay [3] was “inactive” in each case. The activation in assay [4] was -4.45%; in assay [2], -3.42% and -2.58%. The compound was called inactive in assay [6] and in assay [1].
For `O=S(=O)(Cl)c1ccccc1`, in assay [1], the call was inactive. Further, the activation in assay [2] was 1.82%.
Turning to `Cc1ccc([N+](=O)[O-])cc1`, in assay [3], the Potency entry was “inactive”.
Regarding `Nc1ccc2ccccc2c1`, the Potency entry in assay [5] and in assay [3] was “inactive” throughout.
As for `OCCOCCO`, in assay [2], the activation is -2.87%. For the same compound, the Potency result in assay [3] was “inactive”.
Consider `CCOS(C)(=O)=O`, for which the outcome in assay [1] was inactive. Further, the activation in assay [2] was 1.7%.
